Test systems include DU-145 prostate; K-562 leukemia; MALME-3M melanoma; MDA-MB-231 breast; RXF 393 renal; SF-268 CNS; SF-295 CNS; SF-539 CNS; UACC-257 melanoma; M14 melanoma; HCT-15 colon; HT29 colon; SNB-75 CNS; SNB-19 CNS; U251 CNS; PC-3 prostate; SK-MEL-5 melanoma; UACC-62 melanoma; LOX IMVI melanoma; SK-MEL-28 melanoma.
Holding throughout (assay): NCI-60 one-dose screen, 48 h (100 = growth as untreated, 0 = no growth, -100 = all killed)
What all share (details): 10 µM unless noted

Compounds without any hit were thinned out: in the full panel of roughly 83,000, 20% have a hit.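 Plates (96-well) were seeded with cells, treated with compound at one concentration, and incubated for 48 hours before percent growth was determined.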 A number with no mark means an inactive call. Activity calls are given as the source filed them. The calls were made as follows: active = growth percent below 10; inactive = the rest.

Experimental findings from PubChem BioAssay (NCI) are described below.

Regarding `COc1ccc(C(=O)Nn2c(NCC(=O)N3c4ccccc4Sc4ccccc43)nnc2-c2ccc(O)cc2)cc1`, the growth in the experiment with DU-145 prostate is 116%; in the experiment with K-562 leukemia it was 114%; in the experiment on MALME-3M melanoma, 98.1%; with MDA-MB-231 breast, 101%; in the experiment on RXF 393 renal it was 117%; in the experiment on SF-268 CNS, 111%. For the same compound, the growth with SF-295 CNS was 107%; with SF-539 CNS, 117%; in the experiment with UACC-257 melanoma it was 94.9%; in the experiment with M14 melanoma it was 91.7%; in the experiment on HCT-15 colon it was 96.9%; in the experiment with HT29 colon it was 98.2%. Also, the growth with SNB-75 CNS was 115%; in the experiment on SNB-19 CNS, 111%; in the experiment with U251 CNS it was 97%; in the experiment with PC-3 prostate it was 97.6%; in the experiment on SK-MEL-5 melanoma, 104%; with UACC-62 melanoma, 104%. In addition, the growth was 98.4% in the experiment with LOX IMVI melanoma and 119% with SK-MEL-28 melanoma.

As for `C[C@H](NC(=O)[C@@H]1CSSC[C@@H](NC(=O)c2nc3ccccc3cc2O)C(=O)NCC(=O)N1C)c1ccccc1`, the growth in the experiment on DU-145 prostate was 32.2%; with K-562 leukemia it was -30.9% (active); with MALME-3M melanoma, 49.9%; in the experiment with MDA-MB-231 breast, -39.5% (active); in the experiment with RXF 393 renal it was -27.4% (active); with SF-268 CNS, 17.6%. The growth is 77.6% in the experiment with SF-295 CNS; 5.09% (active) with SF-539 CNS; 60.9% with UACC-257 melanoma; 0.586% (active) in the experiment on M14 melanoma; 42.1% with HCT-15 colon; -28.2% (active) with HT29 colon. Further, the growth with SNB-75 CNS was 80.3%; with SNB-19 CNS it was 35.4%; with U251 CNS, -7.49% (active); in the experiment on PC-3 prostate, 54.7%; in the experiment on SK-MEL-5 melanoma it was 0.825% (active); in the experiment on UACC-62 melanoma, 16.7%. Also, the growth in the experiment with LOX IMVI melanoma is -74.5% (active); in the experiment with SK-MEL-28 melanoma it was 33.9%.

Consider `Cc1cc(NCc2cc(Nc3ccnc4cc(Cl)ccc34)ccc2F)nc(N2CCN(C)CC2)n1`, for which the growth with DU-145 prostate is 23.4%; in the experiment on K-562 leukemia, -37.2% (active); in the experiment on MALME-3M melanoma it was -68.3% (active); with MDA-MB-231 breast it was -43.9% (active); in the experiment with RXF 393 renal, -27.1% (active); with SF-268 CNS, 12.6%. Also, the growth in the experiment with SF-295 CNS is -60.9% (active); with SF-539 CNS, -75.3% (active); in the experiment on UACC-257 melanoma, -59.7% (active); in the experiment on M14 melanoma it was -73.1% (active); in the experiment on HCT-15 colon, -42.9% (active); in the experiment with HT29 colon, -24.5% (active). For the same compound, the growth in the experiment on SNB-75 CNS was -50.9% (active); with SNB-19 CNS, 29.7%; in the experiment on U251 CNS it was -28.2% (active); in the experiment on PC-3 prostate, 21.5%; in the experiment on SK-MEL-5 melanoma, -98% (active); in the experiment on UACC-62 melanoma, -63.8% (active). Besides, the growth with LOX IMVI melanoma is -86.6% (active); with SK-MEL-28 melanoma, -70% (active).

As for `NC(=O)c1ccc[n+]([C@@H]2O[C@H](COP(=O)([O-])OP(=O)(O)OC[C@H]3O[C@@H](n4cnc5c(N)ncnc54)[C@H](O)[C@@H]3O)[C@@H](O)[C@H]2O)c1`, the growth in the experiment with DU-145 prostate is 105%; in the experiment with K-562 leukemia, 109%; with MALME-3M melanoma, 115%; in the experiment with MDA-MB-231 breast, 98%; in the experiment on RXF 393 renal it was 125%; in the experiment with SF-268 CNS it was 104%. The growth with SF-295 CNS is 108%; in the experiment with SF-539 CNS, 90.3%; in the experiment with UACC-257 melanoma it was 108%; with M14 melanoma, 104%; in the experiment on HCT-15 colon, 97.3%; in the experiment with HT29 colon it was 106%. For the same compound, the growth is 104% in the experiment on SNB-75 CNS; 110% with SNB-19 CNS; 99.5% in the experiment on U251 CNS; 114% with PC-3 prostate; 112% with SK-MEL-5 melanoma; 119% in the experiment with UACC-62 melanoma. Moreover, the growth was 92.9% in the experiment with LOX IMVI melanoma and 103% in the experiment on SK-MEL-28 melanoma.

Take `O=C(CC(SCc1ccccc1)c1ccccc1)c1ccccc1` (stereo not given): the growth with DU-145 prostate was 95.5%; in the experiment on K-562 leukemia, 95.3%; in the experiment on MALME-3M melanoma, 98.5%; in the experiment with MDA-MB-231 breast, 98.1%; in the experiment on RXF 393 renal, 86.4%; in the experiment on SF-268 CNS, 87.6%. The growth in the experiment with SF-295 CNS is 94.1%; in the experiment with SF-539 CNS, 99%; with UACC-257 melanoma it was 111%; in the experiment with M14 melanoma, 87%; in the experiment with HCT-15 colon, 74.4%; with HT29 colon, 86.8%. For the same compound, the growth was 87.9% in the experiment on SNB-75 CNS; 88.6% in the experiment with SNB-19 CNS; 86.5% in the experiment on U251 CNS; 88.8% in the experiment on PC-3 prostate; 97.3% in the experiment on SK-MEL-5 melanoma; 85.3% in the experiment with UACC-62 melanoma. The growth is 85.6% with LOX IMVI melanoma and 105% in the experiment with SK-MEL-28 melanoma.

Regarding `O=c1cc(C2NNC(=S)N2)c2ccc3ccccc3c2o1` (stereo not given), the growth in the experiment on DU-145 prostate is 109%; with K-562 leukemia it was 90.5%; with MALME-3M melanoma, 104%; in the experiment on MDA-MB-231 breast, 96.3%; with RXF 393 renal, 87.4%; in the experiment with SF-268 CNS, 102%. The growth in the experiment on SF-295 CNS is 100%; in the experiment with SF-539 CNS it was 94.1%; in the experiment on UACC-257 melanoma, 116%; in the experiment with M14 melanoma, 102%; in the experiment with HCT-15 colon it was 98.1%; in the experiment on HT29 colon it was 100%. Moreover, the growth with SNB-75 CNS was 105%; in the experiment on SNB-19 CNS it was 93.2%; in the experiment on U251 CNS it was 96.8%; in the experiment on PC-3 prostate it was 85.2%; in the experiment on SK-MEL-5 melanoma, 96.8%; with UACC-62 melanoma, 86.3%. Further, the growth in the experiment with LOX IMVI melanoma was 87.5%; in the experiment with SK-MEL-28 melanoma, 114%.

For `COC(=O)[C@]12CC[C@@H](C)[C@H](C)[C@@H]1C1=CC[C@@H]3[C@@]4(C)C(C=O)=C[C@@](C)(COC(C)=O)[C@@H]4[C@H](O)C[C@@]3(C)[C@]1(C)CC2`, the growth is -73.1% (active) with DU-145 prostate; 4.82% (active) in the experiment with K-562 leukemia; -79.2% (active) in the experiment on MALME-3M melanoma; -39.2% (active) in the experiment with MDA-MB-231 breast; -82% (active) in the experiment on RXF 393 renal; 1.2% (active) in the experiment on SF-268 CNS. Also, the growth was -30% (active) in the experiment on SF-295 CNS; -55.4% (active) in the experiment on SF-539 CNS; -58.6% (active) in the experiment with UACC-257 melanoma; -43.3% (active) in the experiment on M14 melanoma; -62.7% (active) in the experiment with HCT-15 colon; -52.8% (active) in the experiment on HT29 colon. The growth in the experiment on SNB-75 CNS was -9.48% (active); with SNB-19 CNS, 29.4%; in the experiment with U251 CNS it was -46.7% (active); in the experiment on PC-3 prostate, 8.44% (active); with SK-MEL-5 melanoma, -93.3% (active); with UACC-62 melanoma, -46.7% (active). Also, the growth in the experiment with LOX IMVI melanoma is -99.1% (active); in the experiment with SK-MEL-28 melanoma, -52.6% (active).
